Screens deposited in PubChem by National Center for Advancing Translational Sciences (NCATS).
Sampled rows, rich in hits. Any-hit rate of the full collection: about 7.3%.
NPC1 promoter act: activates the NPC1 promoter | Huh7 NPC1 promoter luciferase reporter, 24 h | Potency, µM (doses to about 9.22 µM), inactives show at the top dose activation, hits mostly activators | 2.4% of 320,000 active | AID 485313; note: % of control where 0% means no effect; nearly all actives have a fitted effect of over 60% in size
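Stable NPC1-promoter luciferase Huh7 line; cpd (DMSO) 24 h, 37 °C, 5% CO2; Amplite luciferase reagent 10 min RT; luminescence readout. qHTS format.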
Rab9 prom act: activators of Rab9 promoter; 2.8% of 320,000 active; Potency, µM (titrated, usually from 9.22 µM), without a hit: at the highest dose activation, negative = inhibition, usual class: activators; Huh7 Rab9 promoter-luciferase reporter, luminescence, 24 h; note: % of control where 0% means no effect; nearly all actives have a fitted effect of over 60% in size
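Quantitative HTS format; Huh7 Rab9-luciferase reporter cells (1500/well) receive compound 2 h post-plating, incubate 24 h at 37 °C, then get luciferase reagent for 10 min before luminescence reading.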
uPA surface inh: inhibitors of cell surface uPA generation | cell surface uPA generation assay, qHTS | Potency, µM (highest dose often 38.3 µM), for inactives: at the top dose activity change, negative = inhibition, most hits filed as inhibitors | 0.31% of 330,000 active | AID 540303; active = well fitted inhibition curve with a large enough effect; inconclusive = small, poorly fitted or top-dose-only effect; inactive = no such curve, though single readings can be large or run the other way; tested in mouse RAW 264.7 cells; note: % is set by controls: 0 for no effect and ±100 for the full control effect; nearly all actives have a fitted effect of over 55% in size
ELG1 genotoxic: induces genotoxicity in HEK293T cells with luciferase-tagged ELG1; Potency, µM (series often up to 46 µM), for the others: at the highest dose activity change, positive = activation, usual class: activators; HEK293T ELG1-luciferase reporter, luminescence, 16 h; 1.3% of 330,000 active; AID 504466; note: % of control where 0% means no effect; nearly all actives have a fitted effect of over 60% in size
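HEK293T cells expressing luciferase-tagged ELG1 were treated with compound or DMSO for 16 hr at 37°C. Luciferase activity was then read after 30 min with ONE-Glo at room temperature; rising signal flags genetic stress.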
FLuc counter: counter-screen for miR-21 project: firefly luciferase inhibitors or activators | P08659 | purified FLuc, Km substrates, luminescence inhibition | Potency, µM (top dose mostly 57.5 µM), without a hit: at the highest dose activity change, negative = inhibition, usual class: inhibitors | 6.9% of 360,000 active | AID 588342;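 note: plate controls were vehicle for no effect and reference inhibitor for full effect; nearly all actives have a fitted effect of over 55% in size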
Target sequence (P08659 whole entry, looked up): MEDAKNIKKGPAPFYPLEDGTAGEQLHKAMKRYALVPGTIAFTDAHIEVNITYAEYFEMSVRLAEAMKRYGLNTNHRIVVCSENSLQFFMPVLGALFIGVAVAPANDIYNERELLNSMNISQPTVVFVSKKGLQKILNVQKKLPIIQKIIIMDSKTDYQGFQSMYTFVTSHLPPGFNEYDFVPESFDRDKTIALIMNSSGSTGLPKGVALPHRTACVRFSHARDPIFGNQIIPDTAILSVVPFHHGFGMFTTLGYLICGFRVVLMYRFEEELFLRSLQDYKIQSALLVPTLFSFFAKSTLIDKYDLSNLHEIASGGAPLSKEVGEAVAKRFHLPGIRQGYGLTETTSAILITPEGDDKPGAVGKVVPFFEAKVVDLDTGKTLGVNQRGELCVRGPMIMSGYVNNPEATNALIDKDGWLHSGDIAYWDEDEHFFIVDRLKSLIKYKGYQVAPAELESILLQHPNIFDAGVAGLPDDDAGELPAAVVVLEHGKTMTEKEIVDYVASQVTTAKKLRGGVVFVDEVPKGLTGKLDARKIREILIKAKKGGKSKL
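Biochemical qHTS of compounds, final roughly 60 µM downward over six points, against 10 nM purified firefly luciferase using Km concentrations of substrates (10 uM D-luciferin, 10 uM ATP) in Tris acetate pH 7.5 buffer; luminescence output.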
SMN2 splice enh: SMN2 splice variant enhancement; HEK293 SMN2-luciferase splicing reporter, luminescence, 30-36 h; Potency, µM (titrated, usually from 46.1 µM), inactives show at the highest dose activity change, positive = activation, hits mostly activators; 2.8% of 210,000 active; note: % of control where 0% means no effect; nearly all actives have a fitted effect of over 55% in size
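qHTS luciferase splicing reporter: luminescence rises when SMN2 exon 7 is included in transfected HEK293 cells. Compound exposure lasted 30-36 h at 37C, with 4.5 mM final sodium butyrate as control, followed by a ONE-Glo read.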
* = called active by the depositor; [ ] = dose if it differs, or a comment. Unless noted, calls come from the whole dose curve; as a rule, active = well fitted curve in the direction sought with a large enough effect; inconclusive = small, poorly fitted or top-dose-only effect, or another doubt; inactive = no such curve, though single readings can be large; an effect the other way counts as inactive or inconclusive. Potency is the fitted concentration of half-maximal effect.

How did c1ccc(-c2nnc(CSc3nncs3)o2)cc1 do in these assays?
NPC1 promoter act: 28%; Rab9 prom act: 25%; uPA surface inh: 3%; ELG1 genotoxic: 23µM*; FLuc counter: inconclusive; SMN2 splice enh: inconclusive

Results for Cc1ccc(OCc2ccc(-c3nc(C#N)c(NCc4ccccc4Cl)o3)o2)cc1 ?
FLuc counter: -1%

Results for CN(C)S(=O)(=O)c1ccc(C(=O)Nc2ccc3c(c2)CCC3)cc1 ?
NPC1 promoter act: inconclusive; Rab9 prom act: inconclusive; uPA surface inh: -7%; ELG1 genotoxic: 7%; FLuc counter: 19µM*

Results for CCOc1ccccc1NC(=O)Cn1c(=O)n(-c2ccc(C)cc2)c(=O)c2c1cnn2C ?
FLuc counter: -2%; SMN2 splice enh: 2%

Results for COc1ccc(C(=O)Nc2cccc([N+](=O)[O-])c2)cc1Br ?
uPA surface inh: -8%

What do the screens show for `CS(=O)(=O)N1CCN(c2nc(-c3ccccc3)cs2)CC1`?
NPC1 promoter act: 14%; Rab9 prom act: 0%; uPA surface inh: 1%; ELG1 genotoxic: inconclusive; FLuc counter: inconclusive; SMN2 splice enh: 9%

Results for COc1ccc2o/c(=N/NC(=O)c3cccs3)c(C(N)=O)cc2c1 ?
NPC1 promoter act: inconclusive; Rab9 prom act: inconclusive; uPA surface inh: -2%; ELG1 genotoxic: 14%; FLuc counter: inconclusive; SMN2 splice enh: 14µM*

How did COC(=O)c1cccc(NC(=O)N(C)CCc2c(C)nn(C)c2C)c1 do in these assays?
FLuc counter: -9%

Results for Cc1cc(C(=O)O)ccc1N=Cc1c(O)ccc2ccccc12 ?
NPC1 promoter act: 10%; Rab9 prom act: -4%; uPA surface inh: -5%; ELG1 genotoxic: 1%; FLuc counter: 0.76µM*

Results for CN(C)S(=O)(=O)c1cccc(C(=O)Nc2ccc3c(c2)CCC3)c1 ?
NPC1 promoter act: 1.3µM*; Rab9 prom act: 0.63µM*; ELG1 genotoxic: 4µM*; FLuc counter: 1.7µM*

Results for CCOC(=O)/C(C#N)=C/c1cc(C)n(-c2ccc(Br)cc2)c1C ?
NPC1 promoter act: 0%; Rab9 prom act: -5%; ELG1 genotoxic: 8%; FLuc counter: 3%; SMN2 splice enh: -17%

What do the screens show for `COc1cccc(-c2nn3c(=O)cc(CN4CCN(S(=O)(=O)c5ccc(C)cc5)CC4)nc3s2)c1`?
FLuc counter: 6%

How did O=C(CSc1nc2ccccc2o1)Nc1nncs1 do in these assays?
NPC1 promoter act: 0%; Rab9 prom act: -3%; uPA surface inh: -1%; ELG1 genotoxic: 5%; FLuc counter: -15%; SMN2 splice enh: -20%

Results for CN1C(C(=O)NCc2ccc(OC(F)(F)F)cc2)CC2Cn3c(nc4cc(Cl)c(Cl)cc43)C21 (centres undefined) ?
NPC1 promoter act: -2%; Rab9 prom act: -8%; uPA surface inh: -16%; ELG1 genotoxic: -6%; FLuc counter: -1%

What do the screens show for `COc1ccccc1N1CCN(/N=C/C=C\c2ccco2)CC1`?
NPC1 promoter act: 1.1µM*; Rab9 prom act: 2µM*; uPA surface inh: -7%; ELG1 genotoxic: inconclusive; FLuc counter: 4.8µM*; SMN2 splice enh: 13µM*

How did CCN(CC)C(=O)COc1ccc(-c2ccccc2)cc1 do in these assays?
NPC1 promoter act: inconclusive; Rab9 prom act: inconclusive; uPA surface inh: 11%; ELG1 genotoxic: inconclusive; FLuc counter: 13µM*; SMN2 splice enh: 8%

How did COc1ccccc1N1CCN(c2ccc(-c3nc(-c4ccccc4)no3)cc2[N+](=O)[O-])CC1 do in these assays?
FLuc counter: -1%

What do the screens show for `Cc1cc(C)c2oc(-c3ccc(Cl)c(NC(=O)c4cccs4)c3)nc2c1`?
FLuc counter: 4.3µM*; SMN2 splice enh: 8%
